Values without a mark were called inactive. Active and inactive are the calls of the source.

The experiment in a line: growth modulation of vineyard yeast isolate – strain RM11-1a, OD600, basal, 24 h, primary screen (AID 1177).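 Note: cultures grown under basal conditions with no added stressor; test concentration not given here.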 To be noted: S. cerevisiae RM11-1a growth, OD600, 24 h; higher = more signal, called active from +8 up or from −8 down.
For the compound `[N-]=[N+]=NCc1ccccc1C[C@@]1(C(=O)N2CCCCC2)N=C(c2ccc(OCCCO)cc2)O[C@@H]1c1ccccc1`, the z-score is 1.95. In the case of `O=C1O[C@@H](c2ccccc2)[C@@H](c2ccccc2)N2[C@@H](c3ccc(OCCO)cc3)[C@]3(C(=O)Nc4ccccc43)[C@@H](C(=O)O)[C@H]12` it was -0.66; in that of `CC(CO)N1C(=O)[C@@H]2[C@H]3C(=O)OCC=C[C@H]3OC23C=CCN(C(C)(C)C)C(=O)[C@@H]13` (stereo partly specified), -0.505; in that of `CN1C(=O)C2C=CC(C(O)c3cccc4ccccc34)N(N3CCCCC3)C2C1=O` (stereo unspecified), -0.334. In the case of `CN(C)C(=O)[C@]1(CCS(=O)(=O)c2ccccc2)N=C(c2ccc(OCCCO)cc2)O[C@@H]1c1ccccc1N=[N+]=[N-]` it was 0.386; in that of `COC(=O)[C@@]1(Cc2ccc(F)cc2)[C@H]2c3cc(C(=O)N4CCCC4)n(CCc4ccc(O)c(O)c4)c3C[C@H]2CN1C(=O)c1ccccc1`, 1.78. In the case of `CN(C)CCCNC(=O)[C@@]1(c2ccc([N+](=O)[O-])cc2)CC(=O)N(CC23CC4CC(CC(C4)C2)C3)[C@@H]1c1ccc(CO)cc1I` it was -20.9 (active); in that of `Cc1cc(C)c(C(O)C2C=CC3C(=O)NC(=O)C3N2Nc2ccc(Cl)cc2Cl)c(C)c1` (stereo unspecified), 0.737; in that of `COCCOC(=O)N1C(=O)[C@@]2(c3cc(C#CC4=CCCCC4)ccc31)[C@H](c1ccc(OCCO)cc1)N1[C@H](c3ccccc3)[C@H](c3ccccc3)OC(=O)[C@H]1[C@@H]2C(=O)N1CCN(c2ncccn2)CC1`, 1.78.

Take `C=CCC(OC(C)=O)[C@@H]1[C@@H](N(Cc2ccc(-c3ccccc3)cc2)C(=O)Cc2ccc(F)cc2)c2cc(OCCCO)ccc2N1C(=O)Cc1ccc(OC)cc1` (stereo partly specified): the z-score was 0.313. For `COC(=O)[C@@]1(Cc2ccc(OC)cc2)[C@H]2c3cc(C(=O)N(C)C)n(C[C@H](O)CO)c3C[C@H]2CN1C(=O)c1ccccc1`, the z-score is 0.166.

As to `Cn1cccc1C(O)C1C=CC2C(=O)NC(=O)C2N1Nc1ccc(Cl)cc1Cl` (stereo unspecified), the z-score is 0.441. In the case of `COc1ccc([Si](C)(C)[C@@H]2[C@@H](CC(=O)N(CCO)Cc3ccccc3)O[C@]3(C(=O)N(Cc4cccc(N5C(=O)c6cccc7cccc5c67)c4)c4ccccc43)[C@H]2C)cc1` it was 0.323. On to `Cc1ccc(S[C@]2(C(=O)NCC(F)(F)F)CC(=O)N(Cc3ccccc3C(F)(F)F)[C@@H]2c2ccc(CO)cc2I)cc1`, for which the z-score was -1.21. Then `CCOc1cc(C(O)C2C=CC3C(=O)N(c4ccccc4)C(=O)C3N2Nc2ccc(C#N)cc2)ccc1O` (stereo unspecified), with 0.093; and `COCCOC(=O)N1C(=O)[C@@]2(c3ccccc31)[C@H](C(=O)N1CCN(c3ncccn3)CC1)[C@H]1C(=O)O[C@H](c3ccccc3)[C@H](c3ccccc3)N1[C@@H]2c1ccc(O)cc1`, with 0.953.

As to `CCCC[C@@H]1C[C@H]1[C@@H](NC(=O)c1cccs1)c1ccc(C(F)(F)F)cc1`, the z-score was 1.83. In the case of `COC(=O)c1ccc([C@H](NC(=O)c2ccco2)[C@]2(C)C[C@H]2C2CCCCC2)cc1` it was 0.158. Then `O[C@@H](Cc1ccccc1)[C@@H](/C=C/C1CC1)N(CC#Cc1ccccc1)Cc1cccc(Cl)c1`, with 0.438; and `N#Cc1ccc(C(O)C2C=CC3C(=O)N(c4ccccc4)C(=O)C3N2Nc2ccccc2)cc1` (stereo unspecified), with -0.433; and `CC(C)N1C(=O)c2ccccc2[C@@H](C(=O)NC2CC2)[C@@H]1c1ccc(CO)cc1`, with -0.716. In the case of `COC(=O)c1nc2oc1CC[C@@H](CO)NC(=O)N(C)Cc1cnnn1C[C@H](Cc1ccccc1)NC2=O` it was 0.477. With `C=CCNC(=O)[C@@H]1[C@H]2C(=O)O[C@H](c3ccccc3)[C@H](c3ccccc3)N2[C@H](c2ccc(O)cc2)[C@@]12C(=O)N(C(=O)OCCOC)c1ccc(C#CC3(O)CCCCCC3)cc12`, the z-score is 0.3.

As to `O=C1C=C(c2ccccc2)C(=O)c2ccc([C@H]3Oc4ccccc4S(=O)(=O)N4CCC[C@@H]34)cc21`, the z-score is -0.801. Then `C=C(COC)/C(=C/C[C@H](OC(C)=O)c1ccc(OCCO)cc1)c1cc(C(=O)OC)ccc1OC`, with -0.957. In the case of `CC(C)[Si](C#C[Si](C(C)C)(C(C)C)C(C)C)(O[C@H](C)c1cn([C@H](CO)Cc2ccccc2)nn1)C(C)C` it was -0.504.

The record behind these values is PubChem BioAssay.
